Screening results (PubChem BioAssay)
Not all results are given here.
aSyn UTR act = Activators via SNCA 5'UTR binding, MLPCN | activity score, % (tested at 7.5 µM), hits read low | alpha-synuclein 5'UTR reporter, activators screen | actives 7.1% (n = 300,000); in the data active = activity score below about -60%
Starred values were filed as active, the others as inactive.

SMILES | aSyn UTR act
O=C(Nc1ccc2c(c1)CCC2)c1cnccn1 | -175*
COC(=O)[C@@H]1Cc2c([nH]c3ccccc23)C(C)(C)N1C(=O)CCl | 61
CC(C)CCn1nc(C(=O)Nc2nc3c(s2)CCCC3)c2ccccc2c1=O | 68
O=C(O)c1ccc(/C=C/C(=O)c2ccc3c(c2)OCCCO3)cc1 | -135*
CSc1nnc(-c2cc3c(s2)-c2ccccc2CC3)o1 | -169*
O=C(N/N=C/c1ccc2c(c1)OCO2)C1CC1 | -67*
CCCCCC(=O)Nc1ccc(N2CCN(CC)CC2)c(Cl)c1 | -152*
Clc1ccc(Nc2nc(-c3ccncc3)cs2)cc1 | -85*
c1ccc(Nc2scc(-c3ccccc3)[n+]2Cc2ccco2)cc1 | -222*
CC(=O)c1ccc(NC(=O)CSc2nc(N)c3cc4c(nc3n2)CCCC4)cc1 | -79*
Nc1ccc2c(c1)C(=O)c1ccccc1C2=O | -145*
Cc1nn(-c2ccccc2Cl)c(Cl)c1/C=N/Nc1nc2ccccc2s1 | 69
Cc1nc(SCC(=O)c2ccc(Cl)s2)c2oc3ccccc3c2n1 | -94*
Oc1ccc(N=Nc2ccc3c(c2)OCCO3)c(O)c1 | 62
CCOC(=O)CCSc1nc(C)c2cc(OC)ccc2n1 | -123*
NC(=S)NC(=O)/C=C/c1ccccc1 | -111*
O=C(Nc1ccc([N+](=O)[O-])cc1)N1CCc2ccccc2C1 | -106*
Cc1ccc(-n2nc3c(n2)/C(=N/O)CC/C3=N\O)cc1 | -89*
COc1ccc(C2CC(=O)N(C)c3ccccc3S2)cc1OC (stereo not drawn) | -87*
CCc1ccc(NC(=O)c2ccccc2Br)cc1 | -144*
O=C(NCc1cccnc1)Nc1ccc(Br)cc1 | -79*
O=C(Nc1ccccc1)c1ccc2c(c1)OCCO2 | -87*
CCNC(=S)Nc1ccc(OCc2nc3ccccc3s2)cc1 | -90*
CCC(=O)Nc1nc(C)c(-c2csc(Nc3ccccn3)n2)s1 | -122*
CN(C)c1ccc(Nc2ccc([N+](=O)[O-])cn2)cc1 | -162*
SMILES | aSyn UTR act
Cc1ccc2nc(-c3ccc(NC(=O)c4ccco4)cc3)[nH]c2c1 | -163*
CC(=O)NCCc1nc2cc(NC(=O)COc3cccc(C)c3)ccc2n1C | -62*
CC(/C=N/Nc1ccc2nncn2n1)=C\c1ccccc1 | -72*
CCSc1nnc(NC(=O)c2ccccn2)s1 | 67
Cc1ccc(-c2noc(C3CCN(S(C)(=O)=O)CC3)n2)o1 | -67*
N#Cc1c(/N=C/c2ccc(-c3ccccc3C(=O)O)o2)sc2c1CCCC2 | -78*
COc1ccc(NC(=O)CSc2ccccc2)c([N+](=O)[O-])c1 | -106*
Nc1ccc(-c2nnc(-c3ccc(N)cc3)o2)cc1 | -106*
Cc1ccc(C(=O)Nc2cccc(C(F)(F)F)c2)cc1NC(=O)c1ccno1 | 95
CCOC(=O)Cn1ncc(-c2ccccc2)c1N | -129*
O=C(Nc1ccc2oc(-c3ccccc3F)nc2c1)c1cncc(Br)c1 | -65*
O=C(N/N=C/c1ccccc1)c1ccco1 | -107*
O=C(c1ccc(Cl)cc1)C(CN1CCCC1)c1ccccc1 (stereo not drawn) | -155*
Cc1cccc2nc(CSc3nc4ccccc4o3)cn12 | -89*
COc1ccccc1-c1nnc(NC(C)=O)s1 | -91*
CSc1cccc(NC(=O)c2[nH]c(C)c(C(C)=O)c2C)c1 | -139*
Cc1ccc(C(=O)NCCC(=O)N2CCCC2)cc1 | -146*
CC(C)(C)c1ccc(OCC(O)CN2CCOCC2)cc1 (stereo not drawn) | -120*
COc1cccc(NC(=O)c2cnc(SCC(=O)NCc3ccc4c(c3)OCO4)n(C)c2=O)c1 | -82*
CCOC(=O)c1ccccc1NC(=O)CSc1ccc(-c2ccccn2)nn1 | 69
CC(C)c1ccc(S(=O)(=O)c2cc3cc(Br)ccc3oc2=O)cc1 | -63*
Cc1csc(NC(=O)c2cc3c(s2)-c2ccccc2OC3)n1 | -211*
COC(=O)c1cc(/C=C/c2ccccc2)[nH]n1 | -117*
c1ccc(CN=C2NN=C(c3ccccc3)CS2)cc1 | -182*
O=C(CSc1ccccc1)Nc1nc2ccccc2[nH]1 | -132*
SMILES | aSyn UTR act
COc1ccc(-c2cn3cccnc3n2)cc1Br | -66*
O=C(c1ccco1)N1CCN(c2nc3ccsc3c(=O)s2)CC1 | -98*
CS(=O)(=O)c1ccccc1COC(=O)Nc1ccc(Cl)cc1 | -70*
CC1=NN(c2ccccc2)C(=O)/C1=C\c1cn(CCC#N)nc1-c1ccc(Cl)cc1 | -85*
CCCCCOC(=O)NCC(O)c1ccccc1 (stereo not drawn) | -128*
COc1cccc(Cn2c(NCc3cccnc3)nc3c2c(=O)n(C)c(=O)n3C)c1 | 71
O=C(N1CCOCC1)N1CCN(c2nc(-c3ccccc3)cs2)CC1 | -77*
O=C(Nc1cc2c(cc1Br)OCCO2)c1ccco1 | -101*
c1ccc(C2CSc3ccccc3N2)cc1 (stereo not drawn) | -196*
CCC(=O)Oc1ccc(-c2cnc3ccccc3n2)cc1 | -99*
CCc1ccc(N2C(=O)Cc3c2nc(N)c(C#N)c3N)cc1 | -160*
Cc1ccc(NC(=S)NNC(=S)Nc2ccc(C)cc2C)cc1 | 113
O=[N+]([O-])c1cc(-c2nc(-c3ccncc3)no2)cc([N+](=O)[O-])c1 | -118*
